Values joined by “and” are separate entries in the source; they are usually repeats but may differ in a detail not shown here. Equal entries are not always repeated. Inconclusive results are not listed. Active and inactive are the calls of the source. Calls come from the whole dose curve; as a rule, active = well fitted curve in the direction sought with a large enough effect; inconclusive = small, poorly fitted or top-dose-only effect, or another doubt; inactive = no such curve, though single readings can be large; an effect the other way counts as inactive or inconclusive.
Key:
[1] = molecular target: Cellular tumor antigen p53 (Homo sapiens) (UniProt P04637); experiment: Primary qHTS for small molecule compounds that upregulate eGFP-tagged delta133p53alpha (in N-terminal) cells. (AID 2060322); settings: NCI-H358 eGFP-delta133p53alpha fluorescence, 24 h; activation: active compounds read high; note: nearly all actives have a fitted effect of over 75% in size; note: potency is the fitted concentration of half-maximal effect;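 for activation: 0% = DMSO vehicle and 100% = reference activator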
Chain of Cellular tumor antigen p53 (Homo sapiens) (P04637 whole entry, looked up): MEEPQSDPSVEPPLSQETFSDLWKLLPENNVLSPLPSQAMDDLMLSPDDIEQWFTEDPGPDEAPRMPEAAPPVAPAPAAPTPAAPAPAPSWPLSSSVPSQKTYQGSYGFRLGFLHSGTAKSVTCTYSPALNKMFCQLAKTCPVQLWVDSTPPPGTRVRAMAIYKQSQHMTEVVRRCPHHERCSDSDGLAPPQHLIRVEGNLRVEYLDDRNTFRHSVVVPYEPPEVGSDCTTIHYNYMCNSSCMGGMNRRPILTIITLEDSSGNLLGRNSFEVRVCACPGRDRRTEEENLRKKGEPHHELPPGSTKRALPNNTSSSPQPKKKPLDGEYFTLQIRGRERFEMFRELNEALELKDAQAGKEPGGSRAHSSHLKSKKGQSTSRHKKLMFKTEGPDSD
How it was run: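 NCI-H358 cells pre-induced 24 h with 10 ng/ml doxycycline to express N-terminal eGFP-delta133p53alpha, then dosed 24 h at 37C without doxycycline; fixed, Hoechst-stained, GFP intensity by laser scanning cytometry, normalized to DMSO (0%) and 57.5 uM 5-azacytidine (100%).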

[2] = molecular target: Aldehyde dehydrogenase, mitochondrial (Homo sapiens) (UniProt P05091); experiment: qHTS for Inhibitors of the Aldehyde Dehydrogenase Family (ALDH2) Primary screen (AID 2061308); settings: ALDH2 enzyme inhibition qHTS, 1536-well; series mostly up to 56 µM;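 note: plate controls were vehicle for no effect and reference inhibitor for full effect; nearly all actives have a fitted effect of over 55% in size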
[3] = molecular target: Retinaldehyde dehydrogenase 3 (Homo sapiens) (UniProt P47895); experiment: qHTS for Inhibitors of the Aldehyde Dehydrogenase Family (ALDH1A3) Validation screen (AID 2061312); settings: ALDH1A3 enzyme inhibition qHTS validation, fluorescence; series mostly up to 84.7 µM; note: nearly all actives have a fitted effect of over 45% in size; note: potency is the fitted concentration of half-maximal effect; for activity change, negative = inhibition: % is set by controls: 0 for no effect and ±100 for the full control effect
[4] = molecular target: Retinaldehyde dehydrogenase 3 (Homo sapiens) (UniProt P47895); experiment: qHTS for Inhibitors of the Aldehyde Dehydrogenase Family (ALDH1A3) Primary screen (AID 2061315); settings: ALDH inhibition qHTS; series mostly up to 56 µM;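 note: plate controls were DMSO vehicle for no effect and reference inhibitor for full effect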
[5] = BET inhibitor-based combinations targeting novel dependencies in MECOM-rearranged (r) AML: SET-2 cell line (AID 2202231); settings: SET-2 AML cells viability, CellTiter-Glo luminescence, 48 h; viability: active compounds read low, concentration not given here; note: nearly all actives have a fitted effect of over 35% in size; note: potency is the fitted concentration of half-maximal effect;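 for viability: plate controls were DMSO treated cells for no effect and wells without cells for full effect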
How it was run: (§1)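 Luminescent ATP readout (CellTiter-Glo) after 48 hr drug exposure gives viability. Curves span 11 concentrations and are normalized to DMSO and empty wells. Activity is reported as area under the curve and its Z-transform within each cell line.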

[6] = BET inhibitor-based combinations targeting novel dependencies in MECOM-rearranged (r) AML: OCI-AML3 cell line (AID 2202232); settings: CellTiter-Glo luminescence, 48 h; Potency: OCI-AML3 viability; series mostly up to 46 µM; note: nearly all actives have a fitted effect of over 35% in size; note: potency is the fitted concentration of half-maximal effect;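 for viability (% of control): plate controls were DMSO vehicle wells for no effect and wells without cells for full effect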
How it was run: as §1

[7] = BET inhibitor-based combinations targeting novel dependencies in MECOM-rearranged (r) AML: MV-4-11 cell line (AID 2202233); settings: MV-4-11 AML viability, CellTiter-Glo luminescence, 48 h; series mostly up to 46 µM; note: nearly all actives have a fitted effect of over 45% in size; note: potency is the fitted concentration of half-maximal effect
How it was run: (§2)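 Luminescent ATP readout (CellTiter-Glo, 15 min at room temperature) after 48 hr drug exposure gave viability. Dose-response curves, normalized to DMSO and empty-well controls, were summarized as area under the curve and its mean-centred Z-score.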

[8] = BET inhibitor-based combinations targeting novel dependencies in MECOM-rearranged (r) AML: HNT-34 cell line (AID 2202234); settings: HNT-34 AML viability, CellTiter-Glo luminescence, 48 h; series mostly up to 46 µM; note: nearly all actives have a fitted effect of over 35% in size; note: potency is the fitted concentration of half-maximal effect;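 for viability (% of control): plate controls were vehicle wells for no effect and cell-free wells for full effect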
How it was run: as §2

[9] = BET inhibitor-based combinations targeting novel dependencies in MECOM-rearranged (r) AML: UCSD-AML1 cell line (AID 2202235); settings: UCSD-AML1 AML cells viability, CellTiter-Glo, 48 h; series mostly up to 46 µM; note: nearly all actives have a fitted effect of over 40% in size; note: potency is the fitted concentration of half-maximal effect;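 for viability (% of control): plate controls were DMSO vehicle wells for no effect and blank wells for full effect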
How it was run: as §2

[10] = BET inhibitor-based combinations targeting novel dependencies in MECOM-rearranged (r) AML: AML-191 cell line (AID 2202236; note: nearly all actives have a fitted effect of over 35% in size; note: potency is the fitted concentration of half-maximal effect;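 for viability (% of control): plate controls were vehicle wells for no effect and wells without cells for full effect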); settings: AML-191 viability, CellTiter-Glo luminescence, 48 h; series mostly up to 46 µM
How it was run: as §1

[11] = BET inhibitor-based combinations targeting novel dependencies in MECOM-rearranged (r) AML: AML-194 cell line (AID 2202237; note: nearly all actives have a fitted effect of over 40% in size; note: potency is the fitted concentration of half-maximal effect;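 for viability (% of control): plate controls were vehicle wells for no effect and wells without cells for full effect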); settings: AML-194 (MECOM-r AML) viability, CellTiter-Glo, 48 h; series mostly up to 46 µM
How it was run: as §1

NS(=O)(=O)OC[C@@H]1C[C@@H](n2ccc3c(N[C@H]4CCc5ccccc54)ncnc32)C[C@@H]1O
active: Potency [5] 0.525 µM | Potency [6] 0.372 µM | Potency [7] 0.209 µM | Potency [8] 372 nM | Potency [9] 590 nM | Potency [10] 0.934 µM | Potency [11] 0.934 µM
inactive: activation [1] -7.64% and -2.39% | Potency [2] | Potency [3] | Potency [4]

COc1cccc2c(NCc3ccccc3)nc(-n3c(N)nc4ccccc43)nc12
inactive: activation [1] -21.2% | Potency [2] | Potency [3] | Potency [4]
active: Potency [5] 7.42 µM | Potency [6] 3.32 µM | Potency [7] 7.42 µM | Potency [8] 3720 nM | Potency [9] 4170 nM | Potency [11] 2.63 µM

CCCCNc1ncc2c(-c3ccc(CN4CCN(C)CC4)cc3)cn(C3CCC(O)CC3)c2n1 (stereo not drawn)
active: Potency [1] 21.3 µM | Potency [5] 14.8 µM and 11.8 µM | Potency [6] 6.61 µM and 4.68 µM | Potency [7] 59 nM and 93.4 nM | Potency [8] 1.05 µM and 1.18 µM | Potency [9] 4.17 µM and 3.32 µM | Potency [10] 833 nM and 1.18 µM | Potency [11] 742 nM and 1.05 µM
inactive: Potency [2] | Potency [3] | Potency [4]

CN(C)C1CCN(C(=O)c2ccc(NC(=O)Nc3ccc(-c4nc(N5CCOCC5)nc(N5CCOCC5)n4)cc3)cc2)CC1
active: Potency [5] 4.68 µM | Potency [6] 0.166 µM | Potency [7] 0.118 µM | Potency [9] 263 nM | Potency [11] 1.48 µM
inactive: activation [1] -0.955% | Potency [2] | Potency [3] | Potency [4]

NCC(=O)Nc1ccc(-n2nc(C(F)(F)F)cc2-c2ccc3c(ccc4ccccc43)c2)cc1
inactive: activation [1] -7.41% | Potency [2] | Potency [3] | Potency [4] | Potency [9]
active: Potency [5] 11.8 µM | Potency [6] 18.6 µM | Potency [7] 4.68 µM | Potency [10] 16.6 µM

O=C(NCC(=O)N1CC[C@H](NC2CCC(O)(c3ccc(-c4ncccn4)cn3)CC2)C1)c1cccc(C(F)(F)F)c1 (stereo partly drawn)
active: Potency [7] 10.5 µM
inactive: activation [1] 5.25% | Potency [2] | Potency [3] | Potency [4] | viability [5] 98.1% | Potency [8] | Potency [9] | Potency [10]

CCc1cccc2c3c([nH]c12)[C@@](CC)(CC(=O)O)OCC3
inactive: activation [1] -4.77% | Potency [2] | Potency [3] | Potency [4] | viability [5] 112% | Potency [6] | Potency [8] | Potency [9] | Potency [10] | Potency [11]

COc1ccc(N(C)c2nc(C)nc3ccccc23)cc1
active: Potency [5] 0.0118 µM | Potency [6] 0.0093 µM | Potency [9] 11.8 nM | Potency [10] 0.0093 µM | Potency [11] 0.0105 µM
inactive: activation [1] 0.477% | Potency [2] | Potency [3] | Potency [4]

CCC(CC)C(c1ccc(Nc2nc3ccccc3s2)cc1)n1cncn1 (stereo not drawn)
inactive: activation [1] 17.2% | Potency [2] | Potency [3] | Potency [4] | Potency [9]
active: Potency [5] 20.9 µM | Potency [6] 11.8 µM

COc1ccc(-n2nc(C(N)=O)c3c2C(=O)N(c2ccc(N4CCCCC4=O)cc2)CC3)cc1
inactive: activation [1] 22.9% and -7.16% | Potency [2] | Potency [3] | Potency [4] | viability [5] 101% | Potency [6] | Potency [7] | Potency [11]

CN1CC[C@@H](NC(=O)Nc2ccc(C#N)cc2)C[C@@H]1c1nc2ccccc2[nH]1
inactive: activation [1] -0.477% | Potency [2] | Potency [4] | viability [5] 117% | Potency [6] | Potency [9] | Potency [10] | Potency [11]
active: Potency [3] 3.98 µM

CC(C)(C)NC(=O)Nc1cccc(Nc2ncc(F)c(NC(C)(C)CO)n2)c1
inactive: activation [1] -4.76% and -4.3% | Potency [2] | Potency [3] | Potency [4]
active: Potency [5] 16.6 µM | Potency [6] 3.72 µM | Potency [7] 2.63 µM | Potency [9] 3720 nM | Potency [11] 5.9 µM

CCN(CCO)CCCC(C)Nc1ccnc2cc(Cl)ccc12 (stereo not drawn)
inactive: activation [1] 3.35% and 25.7% and 0.955% | activity change, negative = inhibition [2] 2.52% [at 5.59 µM] | activity change, negative = inhibition [3] 6.92% [at 9.14 µM] | activity change, negative = inhibition [4] 5.26% [at 5.59 µM] | viability [5] 104% | viability (% of control) [6] 48.6% [at 5.12 µM] | viability (% of control) [9] 97.7% [at 5.12 µM] | viability (% of control) [10] 74.5% [at 5.12 µM] | viability (% of control) [11] 88% [at 5.12 µM]

NC(=O)c1cccc2cn(-c3ccc([C@@H]4CCCNC4)cc3)nc12
inactive: activation [1] 20.3% and 6.68% | Potency [2] | Potency [3] | Potency [4]
active: Potency [5] 14.8 µM | Potency [7] 4.17 µM

O=C(C(c1ccccc1)c1ccccc1)N1CCN(CC(O)COc2cccc3ncccc23)CC1 (stereo not drawn)
active: Potency [5] 20.9 µM | Potency [6] 11.8 µM | Potency [7] 18.6 µM | Potency [10] 18.6 µM
inactive: activation [1] 4.77% | Potency [2] | Potency [3] | Potency [4]

Cc1cc(C(=O)N2CCN(c3cccc(Cl)c3)CC2)n(-c2ccccc2)n1
active: Potency [5] 9.34 µM | Potency [6] 4.17 µM | Potency [7] 3.72 µM | Potency [10] 2.09 µM | Potency [11] 2.63 µM
inactive: activation [1] -1.43% | Potency [2] | Potency [3] | Potency [4]

Reference: PubChem BioAssay (NCATS)
